# In PubChem BioAssay (NCATS):
# Unmarked numbers belong to inactive results. Inconclusive results are not listed. The source made the active and inactive calls. Unless noted, the call rests on the fitted dose curve; in most records, active means well fitted curve in either direction with a large enough effect (not every such curve was filed as active); inconclusive means small, poorly fitted or top-dose-only effect, or another doubt; inactive means flat fitted curve, though single readings scatter.
# Key:
# [1] = target: Lysosomal acid glucosylceramidase (Homo sapiens) (UniProt P04062); assay: Glucocerebrosidase-p2 (AID 348; in the data active means potency below about 10 µM; further: potency means the concentration at half of the fitted maximal effect); details: purified GBA, blue fluorogenic substrate, 40 min
# Summary of the method: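 Normal human glucocerebrosidase (0.2 nM) with blue fluorogenic substrate (80 uM final) in citrate/phosphate pH 5.9 with 10mM sodium taurocholate, 0.01% tween-20; 40 min RT, NaOH/glycine stop; fluorescence Ex 365/Em 440; AC50 from a titration from 0.6 nM upwards.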
# [2] = AP1 Signaling Pathway (AID 357); details: ME-180 AP-1-bla reporter, EGF-induced, beta-lactamase ratio, 5 h; at 7.69 µM (top of the series) unless noted;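 further: ME-180 reporter cells stimulated with EGF at its EC50 level; on the % scale 0 is the no-effect control and ±100 the full control effect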
# Summary of the method: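 AP-1-bla ME-180 cells, Opti-MEM + 0.5% dialyzed FBS, plated overnight 37 °C. Cpd titration + EC50 EGF, 5 h 37 °C. CCF4 2.5 h RT; ex 405, em 460/530 ratio → %activity, AC50.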
# [3] = target: Cytochrome P450 1A2 (Homo sapiens) (UniProt P05177); assay: p450-cyp1a2 (AID 410; calls by dose curve; further: potency means the concentration at half of the fitted maximal effect;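 on activity change, negative = inhibition: -100% = full effect of reference inhibitor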); details: recombinant CYP1A2, luciferin-ME demethylation, luminescence; series mostly up to 11.4 µM
# Summary of the method: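 Read-out is luminescence from luciferin produced by CYP1A2 demethylation of Luciferin-ME (100uM, at Km). Detection reagent stopped the 60 min NADPH-dependent reaction; signals were normalized to 57 uM furafylline.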
# [4] = NFAT Signaling Pathway (AID 444); details: Jurkat NFAT-bla M1, carbachol, beta-lactamase ratio, 5 h; at 7.69 µM (top of the series) unless noted;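 further: carbachol stimulus at about its EC50 of 1 µM final; on the % scale 0 is the no-effect control and ±100 the full control effect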
# Summary of the method: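 Read-out: CCF4 FRET ratio (460 nm/530 nm) after 1 h RT dye loading, used for %activity and AC50 from titration series. Cells: Jurkat NFAT-β-lactamase/M1 line, treated with compound plus 1 uM carbachol for 5 h, 37 °C.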
# [5] = Stat Signaling Pathway (AID 446); details: ME-180 (cervical carcinoma) SIE beta-lactamase reporter, IL-6 stimulated, 5 h; at 7.69 µM (top of the series) unless noted;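 further: ME-180 cervical cancer cells given 40 pM IL-6 alongside compound; SIE-controlled beta-lactamase reporter measured as 460/530 nm FRET emission ratio; on the % scale 0 is the no-effect control and ±100 the full control effect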
# Summary of the method: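 FRET read-out (405 nm excitation, 460/530 nm emission) of a beta-lactamase reporter under a STAT-inducible element in ME-180 cervical carcinoma cells. Cells with compound receive 40 pM IL-6 for 5 h. Values are normalised to AC90 stimulation and AC90 JAK-inhibitor controls.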
# [6] = target: Glucocorticoid receptor (Homo sapiens) (UniProt P04150); assay: GR-GFP Redistribution (AID 450;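 active means compounds whose dose series gives a full or clear partial fitted curve of increased nuclear translocation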; further: potency means the concentration at half of the fitted maximal effect); details: U2OS GR-GFP nuclear translocation, laser cytometry, 2 h
# [7] = target: Glucocorticoid receptor (Homo sapiens) (UniProt P04150); assay: GR-EFC Redistribution (AID 451; calls by dose curve; further: potency means the concentration at half of the fitted maximal effect); details: CHO-K1 GR-EFC translocation, beta-gal luminescence, 2 h
# Summary of the method: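 Translocation of GR-ED fusion to nuclear EA restores b-gal, read by luminescence after 1 h room-temperature detection. Engineered CHO-K1 biosensor cells, 1,000/well, exposed 2 h at 37 C to titrations up to 46 uM final.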
# [8] = target: Mitogen-activated protein kinase 10 (Mus musculus) (UniProt Q61831); assay: JNK3 AlphaScreen Assay (AID 530); details: JNK3 lysate, c-Jun phosphorylation; series mostly up to 11.4 µM;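 further: kinase came from lysate of stimulated human HepG2 cells; signal reports phosphorylation of biotinylated GST-cJun 1-79 at Ser73 with 10 µM ATP; on the % scale 0 is the no-effect control and ±100 the full control effect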
# Summary of the method: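 Kinase buffer: 20 mM Tris-HCl pH 7.6, 10 mM MgCl2, 1 mM DTT, 0.1 mM Na3VO4, 0.01% Tween-20; ATP 10 uM. Substrate biotin-GST-cJun(1-79), enzyme from activated HepG2 lysates. Detection by Ser73 phospho-antibody AlphaScreen.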
# [9] = target: 3',5'-cyclic-AMP phosphodiesterase 4B (Homo sapiens) (UniProt Q07343); assay: qHTS Assay for Inhibitors of PDE-IV (AID 607; active means well fitted activation curve with a large enough effect in the main read-out, with a control signal flat, not every such curve was filed as active; further: % of control where 0% means no effect); details: HEK293 ACTOne CNG channel cells, membrane potential fluorescence; series mostly up to 22.9 µM
# Summary of the method: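 Cell-based read-out of cAMP via a modified cyclic nucleotide-gated channel and membrane potential dye (535/590 nm) in HEK293 cells expressing PDE4 endogenously. Compounds tested up to 22.9 uM final; 100 uM RO 20-1724 reference.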
# Sequence of Glucocorticoid receptor (Homo sapiens) (P04150 whole entry, looked up, the tested form may be a part): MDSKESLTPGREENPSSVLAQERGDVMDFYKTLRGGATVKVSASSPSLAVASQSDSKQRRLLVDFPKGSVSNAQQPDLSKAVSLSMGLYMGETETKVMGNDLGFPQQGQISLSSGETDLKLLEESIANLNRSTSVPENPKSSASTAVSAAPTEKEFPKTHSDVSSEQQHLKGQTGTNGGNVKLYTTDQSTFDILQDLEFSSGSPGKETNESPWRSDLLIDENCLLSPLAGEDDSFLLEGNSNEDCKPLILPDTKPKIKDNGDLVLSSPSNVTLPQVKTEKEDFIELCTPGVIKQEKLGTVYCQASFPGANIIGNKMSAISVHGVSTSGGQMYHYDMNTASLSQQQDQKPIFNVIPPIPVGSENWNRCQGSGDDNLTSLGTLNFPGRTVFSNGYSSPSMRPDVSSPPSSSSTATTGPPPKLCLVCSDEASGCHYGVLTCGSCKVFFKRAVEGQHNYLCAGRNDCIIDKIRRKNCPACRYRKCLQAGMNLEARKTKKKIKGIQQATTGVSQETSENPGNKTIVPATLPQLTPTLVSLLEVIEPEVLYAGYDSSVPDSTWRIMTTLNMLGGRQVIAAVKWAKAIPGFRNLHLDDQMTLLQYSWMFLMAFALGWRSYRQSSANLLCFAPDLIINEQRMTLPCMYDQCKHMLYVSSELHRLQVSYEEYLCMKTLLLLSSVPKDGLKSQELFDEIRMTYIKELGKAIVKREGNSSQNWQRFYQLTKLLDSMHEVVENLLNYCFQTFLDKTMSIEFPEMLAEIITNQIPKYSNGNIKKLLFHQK
# Sequence of Cytochrome P450 1A2 (Homo sapiens) (P05177 whole entry, looked up): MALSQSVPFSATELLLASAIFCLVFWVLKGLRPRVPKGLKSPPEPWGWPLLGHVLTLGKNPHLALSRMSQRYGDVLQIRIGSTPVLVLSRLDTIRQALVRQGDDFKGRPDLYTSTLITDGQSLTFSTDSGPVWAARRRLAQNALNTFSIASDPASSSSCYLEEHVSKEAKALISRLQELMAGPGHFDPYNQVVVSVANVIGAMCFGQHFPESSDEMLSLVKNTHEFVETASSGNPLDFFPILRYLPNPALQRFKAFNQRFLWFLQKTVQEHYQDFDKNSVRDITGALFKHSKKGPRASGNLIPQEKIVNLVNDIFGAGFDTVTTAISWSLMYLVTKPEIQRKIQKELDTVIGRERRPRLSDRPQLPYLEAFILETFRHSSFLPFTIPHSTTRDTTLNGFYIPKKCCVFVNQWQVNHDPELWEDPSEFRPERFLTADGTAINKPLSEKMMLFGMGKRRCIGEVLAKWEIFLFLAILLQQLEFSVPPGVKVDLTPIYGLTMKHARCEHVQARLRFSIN
# Sequence of Lysosomal acid glucosylceramidase (Homo sapiens) (P04062 whole entry, looked up): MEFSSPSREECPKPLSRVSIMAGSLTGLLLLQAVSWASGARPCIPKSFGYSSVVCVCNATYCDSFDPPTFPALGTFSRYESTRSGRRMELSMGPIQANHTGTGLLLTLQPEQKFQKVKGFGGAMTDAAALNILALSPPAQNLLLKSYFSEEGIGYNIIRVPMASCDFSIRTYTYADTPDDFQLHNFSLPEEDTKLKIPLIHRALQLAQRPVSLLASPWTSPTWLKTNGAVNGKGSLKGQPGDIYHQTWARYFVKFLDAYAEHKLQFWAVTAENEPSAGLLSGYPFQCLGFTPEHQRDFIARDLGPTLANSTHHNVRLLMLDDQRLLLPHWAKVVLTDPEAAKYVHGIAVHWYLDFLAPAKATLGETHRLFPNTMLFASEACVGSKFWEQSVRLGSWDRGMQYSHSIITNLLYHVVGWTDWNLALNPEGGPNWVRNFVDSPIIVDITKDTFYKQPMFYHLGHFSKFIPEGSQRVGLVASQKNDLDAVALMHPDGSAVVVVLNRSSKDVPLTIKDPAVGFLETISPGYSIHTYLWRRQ
# Sequence of 3',5'-cyclic-AMP phosphodiesterase 4B (Homo sapiens) (Q07343 whole entry, looked up): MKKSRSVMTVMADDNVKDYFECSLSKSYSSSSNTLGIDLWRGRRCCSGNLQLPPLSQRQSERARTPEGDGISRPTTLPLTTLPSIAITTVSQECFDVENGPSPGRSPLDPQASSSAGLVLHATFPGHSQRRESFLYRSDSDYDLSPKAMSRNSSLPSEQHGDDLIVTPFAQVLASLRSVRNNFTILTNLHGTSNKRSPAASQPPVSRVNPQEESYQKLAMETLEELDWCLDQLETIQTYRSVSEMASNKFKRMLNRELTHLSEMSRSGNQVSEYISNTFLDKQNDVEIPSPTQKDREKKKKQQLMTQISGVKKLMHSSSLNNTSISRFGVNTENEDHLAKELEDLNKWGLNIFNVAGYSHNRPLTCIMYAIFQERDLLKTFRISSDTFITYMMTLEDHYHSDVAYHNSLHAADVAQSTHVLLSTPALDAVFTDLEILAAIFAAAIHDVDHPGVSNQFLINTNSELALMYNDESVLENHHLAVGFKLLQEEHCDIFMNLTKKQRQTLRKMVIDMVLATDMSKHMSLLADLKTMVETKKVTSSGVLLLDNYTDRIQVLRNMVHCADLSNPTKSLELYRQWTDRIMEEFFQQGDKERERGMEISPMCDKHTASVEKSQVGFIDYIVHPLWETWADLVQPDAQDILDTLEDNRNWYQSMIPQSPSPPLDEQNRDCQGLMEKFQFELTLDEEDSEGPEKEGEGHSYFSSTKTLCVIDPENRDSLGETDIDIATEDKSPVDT
SMILES,Potency [1] [µM],"activity change, negative = inhibition [2] [%]","activity change, negative = inhibition [3]","activity change, negative = inhibition [4] [%]","activity, negative = inhibition [5] [%]",Potency [6] [µM],Potency [7] [µM],Potency [8],Potency [9],Potency [3]
CS[C@]12C(=O)C[C@]3(C)[C@@H](CC[C@@]3(O)C(=O)CO)[C@@H]1CCC1=CC(=O)CC[C@]12C,> 11.4,0.905,-24.3% [at 2.29 µM],1.52,-2.04,> 46,> 9.22,inactive,inactive,–
NC(N)=NC[C@@H]1CCCCCCN1,> 11.4,2,–,4.87,-5.43,> 46,> 9.22,inactive,inactive,inactive
NC[C@H]1O[C@H](n2cnc3c(N)ncnc32)C[C@@H]1O,> 11.4,-8.42,–,7.55,9.05,> 46,> 9.22,inactive,inactive,inactive
O=C(O)[C@@H]1[C@@H](C(=O)NCc2cccnc2)[C@@H]2C=C[C@@H]1O2,> 11.4,8.06,-0.4% [at 2.29 µM],2.31,0.333,> 46,> 9.22,inactive,inactive,–
Cc1ccc(S(=O)(=O)N=Nc2c(O)[nH]c3cc(O)c(C(=O)O)cc23)cc1,> 11.4,-1.74,-15.8% [at 2.29 µM],7.79,0.979,> 46,> 9.22,inactive,inactive,–
Nc1ncnc2nn([C@H]3O[C@@H](CO)[C@@H](O)[C@H]3O)nc12,> 11.4,-9.36,–,5.89,-5.99,> 46,> 9.22,inactive,inactive,inactive
C[C@H]1CCCC2(CC[N+](C)(CCC[N+](C)(C)C)CC2)C1 (some centres not stated),11.6,14.2,–,-5.86,1.53,> 46,> 9.22,inactive,inactive,inactive
COc1cc2ccc([C@H](C)NCC#N)cc2cc1OC,> 11.4,-11.4,–,9.37,-0.292,> 46,> 9.22,inactive,inactive,0.501 µM (active)
S=c1nc[nH]c2c1ncn2Cc1ccco1,> 11.4,8.99,–,-0.242,5.55,> 46,> 9.22,inactive,inactive,inactive
CN(C)CCCNc1cc(O)c2c(c1O)C(=O)c1ccccc1C2=O,> 11.4,9.25,-23.1% [at 2.29 µM],23.5,26,> 46,> 9.22,inactive,inactive,–
O=C(O)c1ccccc1-c1ccccc1C(=O)Nc1ccc2c(c1)Cc1ccccc1-2,> 11.4,6.9,-7.1% [at 2.29 µM],-20.4,-24.1,> 46,> 9.22,inactive,inactive,–
S=C(S)NCCN1CCNCC1,> 11.4,-1.68,–,-3.23,-9.45,> 46,> 9.22,inactive,inactive,inactive
OCCNc1ncnc2c1ncn2[C@@H]1O[C@@H](CO)[C@H](O)[C@@H]1O,> 11.4,3.21,–,9.99,25.8,> 46,> 9.22,inactive,inactive,inactive
Nc1c(S(N)(=O)=O)cc(S(N)(=O)=O)cc1S(N)(=O)=O,> 11.4,2.78,–,7.97,1.94,> 46,> 9.22,inactive,inactive,inactive
O=C(O)[C@H](CCc1ccccn1)c1ccccc1,> 11.4,-0.682,–,-1.01,0.534,> 46,> 9.22,inactive,inactive,inactive
CN1CCN(CCCBr)CC1,> 11.4,5.14,–,10.6,-3.86,> 46,> 9.22,inactive,inactive,inactive
Cn1c(=O)c2[nH]c(/N=N\N3CCN(CCO)CC3)nc2n(C)c1=O,> 11.4,6.96,-14.7% [at 2.29 µM],7.64,11.6,> 46,> 9.22,inactive,inactive,–
COc1ccc(CSC2=C(C#N)C(=O)NC3(CCCCC3)S2)cc1,> 11.4,4.52,-5.8% [at 2.29 µM],7.32,1.46,> 46,> 9.22,inactive,inactive,–
C[C@@H](CNC(N)=O)NC(N)=O,> 11.4,4.39,–,12.2,5.82,> 46,> 9.22,inactive,inactive,inactive
O=C(O)c1c2c(c(O)c3c1CN(C1CCCCC1)CO3)OCN(C1CCCCC1)C2,> 11.4,4.96,–,29.1,0.651,> 46,> 9.22,inactive,inactive,inactive
O=C(N/N=C\c1cccc(O)c1)c1ccncc1,> 11.4,-2.52,–,-7.01,4.22,> 46,> 9.22,inactive,inactive,inactive
O=C(O)[C@@H]1Cc2c([nH]c3ccccc23)[C@@H](CCCCO)N1,> 11.4,-12.4,-9.6% [at 2.29 µM],3.55,-0.601,> 46,> 9.22,inactive,inactive,–
C[C@H]1O[C@@H](CC(=O)O)Cc2c1c(O)c1c(O)cc(-c3cc(=O)c4c(=O)c5c(c(=O)c=4c3=O)C[C@H](CC(=O)O)O[C@@H]5C)c(O)c1c2O,> 11.4,13,-29.1% [at 2.29 µM],9.83,-5.2,> 46,> 9.22,inactive,inactive,–
Nc1cc(S(=O)(=O)O)cc2ccc(S(=O)(=O)O)cc12,> 11.4,1.79,-18.1% [at 2.29 µM],2.43,-1.78,> 46,> 9.22,inactive,inactive,–
COc1ccc2nccc(SCC(=O)O)c2c1,> 11.4,7.58,–,6.79,-2.7,> 46,> 9.22,inactive,inactive,3.98 µM (active)
Cn1ccnc1C[C@@](C)(O)c1ccccc1,> 11.4,7.99,–,2.18,8.21,> 46,> 9.22,inactive,inactive,inactive
Cc1ncc(CSC(=N)N)n1Cc1ccccc1,> 11.4,6.64,–,-15.5,4.51,> 46,> 9.22,inactive,inactive,inactive
O=C(O)c1ccc(OCc2ccccc2)c(Cl)c1,> 11.4,-4.15,-3.2% [at 2.29 µM],2.05,6.68,> 46,> 9.22,inactive,inactive,–
